Bioassay records deposited in PubChem BioAssay by Buhrlage Lab, Dana-Farber Cancer Institute and Novartis Institutes for BioMedical Research (Cambridge, Mass).
Compounds with a hit are over-represented: about 14% of the library has one in this group of screens.
USP17 block – blocks human USP17 ubiquitin-rhodamine cleavage; AID 1645855; inhibition, % at 50 µM; actives 6.5% (n = 47,000); purified USP17, Ub-rhodamine cleavage fluorescence, 3 h
USP10 block – blocks human USP10 ubiquitin-rhodamine cleavage. AID 1645856. purified USP10, Ub-rhodamine fluorescence, 60 min. inhibition, % at 20 µM. actives 1.1% (n = 47,000). Q14694
USP28 block – human USP28 deubiquitinase inhibition; actives 3% (n = 47,000); Q96RU2; purified USP28, Ub-rhodamine cleavage fluorescence, 30 min; AID 1645857; inhibition, % at 25 µM
Target sequence (Q96RU2 whole entry, looked up): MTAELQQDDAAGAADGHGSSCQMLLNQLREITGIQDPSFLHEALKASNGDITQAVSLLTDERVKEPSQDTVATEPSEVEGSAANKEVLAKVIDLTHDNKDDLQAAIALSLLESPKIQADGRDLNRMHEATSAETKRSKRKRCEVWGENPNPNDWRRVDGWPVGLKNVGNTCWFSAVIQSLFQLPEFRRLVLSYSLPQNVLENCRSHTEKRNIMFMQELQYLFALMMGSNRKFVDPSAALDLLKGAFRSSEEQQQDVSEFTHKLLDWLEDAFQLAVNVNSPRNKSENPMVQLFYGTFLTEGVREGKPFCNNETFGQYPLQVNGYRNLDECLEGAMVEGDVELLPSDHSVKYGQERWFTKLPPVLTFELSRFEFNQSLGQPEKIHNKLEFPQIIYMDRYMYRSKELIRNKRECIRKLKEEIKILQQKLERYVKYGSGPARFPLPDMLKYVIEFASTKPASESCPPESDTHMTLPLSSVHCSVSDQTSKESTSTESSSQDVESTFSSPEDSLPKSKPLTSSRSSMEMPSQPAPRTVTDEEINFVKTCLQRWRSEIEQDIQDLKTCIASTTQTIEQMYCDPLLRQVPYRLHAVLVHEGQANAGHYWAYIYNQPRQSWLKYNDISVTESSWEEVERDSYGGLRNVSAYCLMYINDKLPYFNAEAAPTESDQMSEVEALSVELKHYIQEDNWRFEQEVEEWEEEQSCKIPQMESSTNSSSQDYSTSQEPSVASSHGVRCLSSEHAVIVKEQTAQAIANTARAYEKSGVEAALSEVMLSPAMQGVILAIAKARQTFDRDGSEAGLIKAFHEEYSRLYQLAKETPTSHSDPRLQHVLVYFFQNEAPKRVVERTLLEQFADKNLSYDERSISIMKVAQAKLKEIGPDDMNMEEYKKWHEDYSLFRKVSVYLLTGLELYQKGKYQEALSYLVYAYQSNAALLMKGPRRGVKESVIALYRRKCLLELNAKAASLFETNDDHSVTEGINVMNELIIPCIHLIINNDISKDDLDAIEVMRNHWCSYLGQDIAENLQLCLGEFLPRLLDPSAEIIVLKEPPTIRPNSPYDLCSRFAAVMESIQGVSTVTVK
USP30 block – blocks human USP30 ubiquitin-rhodamine cleavage; purified USP30, Ub-rhodamine cleavage fluorescence; inhibition, % at 25 µM; actives 5.3% (n = 47,000)
USP8 inh – inhibitors of human USP8 deubiquitinase. purified USP8, Ub-rhodamine cleavage fluorescence, 30 min. inhibition, % at 20 µM. actives 4.2% (n = 47,000). AID 1645853
* = called active by the depositor; i = inactive; . = not tested or not shown. Rule as the data show it: active = inhibition above about 30%; inactive = the rest.

SMILES | USP17 block | USP10 block | USP28 block | USP30 block | USP8 inh
COc1ccc(-c2cc(C(=O)N3CCCC3c3cc(C)no3)on2)cc1 (configuration not stated) | -2.2 | 3.4 | 8.9 | -3.3 | -2.1
O=C(O)c1ccccc1C(=O)N1CCN(c2ccc(C(F)(F)F)cn2)CC1 | 19.0 | -0.1 | 2.9 | 31.9* | 15.0
CCN1C(=O)c2cc(S(=O)(=O)Nc3ccccc3)ccc2Oc2cccnc21 | 21.5 | 7.9 | 17.4 | 21.8 | 21.8
Cc1sc(-c2cccnc2)nc1OC(=O)c1ccc(Cl)c(Cl)c1 | 37.9* | 4.6 | 5.7 | 61.9* | -25.8
O=C(O)C(Cc1ccccc1)NS(=O)(=O)c1ccc2c(c1)OCCO2 (configuration not stated) | -7.7 | -7.7 | 5.8 | 0.5 | -15.7
COc1cc(C(=O)OCc2csc(-c3ccccc3)n2)cc(Cl)c1OC | -13.2 | 4.9 | -5.6 | -19.9 | -60.7
O=C(CSc1nc2scc(-c3ccco3)c2c(=O)n1-c1ccccc1)Nc1nsc(-c2ccccc2)n1 | 16.0 | -4.5 | 36.9* | -186.8 | -20.1
COc1ccccc1NS(=O)(=O)c1ccc(C(=O)NCc2ccc(S(N)(=O)=O)cc2)cc1 | 13.8 | 2.7 | 16.4 | 9.8 | 10.3
Cc1nc(N2CCCC2)ncc1C(=O)Nc1ccc(F)c(F)c1 | 0.0 | 4.2 | 11.2 | 53.1* | 4.7
COc1ccc(-n2nnc(C(=O)Nc3ccccc3F)c2C)cc1 | 9.9 | 2.8 | 12.4 | 25.1 | 16.5
CN1[C@@H](CCC(=O)Nc2ccccc2)CNC(=O)[C@@H]2[C@H]1CCN2Cc1ccc(O)cc1 | 1.3 | 0.3 | 0.6 | 4.4 | 2.1
CCOc1ccc(C(=O)Oc2ccc(-n3cnnn3)cc2)cc1 | 4.9 | 18.2 | -3.2 | 11.4 | 32.8*
COc1ccc(-c2c(-c3ccccc3)c(C(=O)C(=O)NCC(C)O)n3ccc4cc(OC)c(OC)cc4c23)cc1OC (configuration not stated) | -3.5 | -5.6 | -10.7 | -18.4 | 0.0
Cc1nc2nc(-c3cccc4ccccc34)[nH]n2c(=O)c1C | -18.2 | 0.0 | -20.2 | -47.8 | 10.7
COc1ccc(NC(=O)Cn2cnc3scc(-c4ccc(OC)cc4)c3c2=O)cc1 | 44.7* | -4.1 | 0.8 | -63.4 | -13.4
COC(=O)c1ccc(N2CCN(C(=O)c3ccccc3)CC2)c(NC(=O)COc2ccccc2Cl)c1 | 39.2* | 7.8 | 8.7 | 33.0* | 7.5
CCOc1ccc(S(=O)(=O)[C@H]2CS(=O)(=O)C[C@@H]2N2CCCCC2)cc1 | 7.8 | -3.6 | -0.3 | -0.7 | 4.0
Cc1ccccc1C(=O)N/C(=C\c1coc2ccc(Cl)cc2c1=O)C(=O)N1CC2CC(C1)c1cccc(=O)n1C2 (configuration not stated) | -13.8 | -5.7 | -18.2 | 6.2 | -58.6
COc1ccc(N2CCN(C(=O)c3cncc(NS(=O)(=O)c4ccc(F)cc4)c3)CC2)cc1 | 11.3 | -2.5 | 7.6 | -8.9 | 42.3*
Cc1cc(C)c(NC(=O)COC(=O)c2ccc3c(=O)n4c(nc3c2)CCCCC4)c(C)c1 | 1.8 | 0.4 | 0.1 | 11.1 | -0.8
COC(=O)c1ccc(N2CCN(C(=O)c3ccccc3)CC2)c(NC(=O)c2cc(OC)c(OC)c(OC)c2)c1 | 8.5 | 2.4 | 0.2 | -0.2 | 0.0
CCC(=O)Nc1nc2cc(NS(=O)(=O)c3cccc(C)c3)ccc2s1 | 22.4 | 4.0 | 3.2 | 10.8 | 4.7
CCc1nc(SCC(=O)Nc2ccc(Cl)c(Cl)c2)c2oc3ccccc3c2n1 | 24.6 | 13.2 | 1.0 | 18.1 | -241.2
Cc1ccc(C(=O)Nc2ncn(CC(=O)Nc3ccccc3)n2)cc1 | 24.6 | 0.0 | 20.7 | 41.2* | 15.2
Cc1c(C(=O)N2CCc3nnc(C4CCN(C)CC4)n3CC2)[nH]c2ccccc12 | -1.6 | 0.0 | -1.3 | 9.3 | 7.2
SMILES | USP17 block | USP10 block | USP28 block | USP30 block | USP8 inh
O=C(NCc1ccc2c(c1)OCO2)c1nnc(Cc2ccc(F)cc2)o1 | 56.4* | 2.6 | 5.2 | 22.2 | 9.3
O=c1oc2c3c(c(Cl)cc2c2c1CCCC2)OCN(CCc1ccc(F)cc1)C3 | 43.1* | -2.6 | 6.4 | 3.5 | 41.2*
O=C(COC(=O)c1ccc2c(=O)n3c(nc2c1)CCCCC3)NC12CC3CC(CC(C3)C1)C2 | 0.1 | 2.0 | 4.2 | 20.9 | 5.7
O=C(Cn1cnc2cc3c(cc21)OCCO3)N1CCCCC1 | -7.8 | 0.0 | -9.2 | -16.4 | -7.4
O=C1N(Cc2cccc(Cl)c2)CCN1c1ccc(F)cc1F | 0.0 | 0.1 | 47.8* | 8.6 | 1.2
CC1CCCN(S(=O)(=O)c2cc3cc(F)ccc3oc2=O)C1 (configuration not stated) | 57.7* | 3.1 | 0.0 | 14.5 | 3.0
Cc1ccc2c(c1)NC(=O)CCS2 | . | 5.8 | -2.0 | -0.1 | 4.0
O=S(=O)(c1ccc2c(c1)OCCO2)N(Cc1ccccc1)Cc1nnc(-c2ccccc2)o1 | . | 2.7 | 23.4 | 74.3* | 14.8
COc1cn(CC(=O)Nc2cccc(F)c2)c(CSc2ccc(C)cc2)cc1=O | -4.5 | -6.3 | -9.0 | -4.5 | -4.3
O=C(O)c1ccccc1C(=O)Nc1ccc(SC(C(=O)Nc2ccccc2Cl)c2ccccc2)cc1 (configuration not stated) | 47.4* | 49.3* | 23.8 | 4.2 | -1.3
CC(C)(C)OC(=O)N1CCN(C(=O)Cn2c(=O)nc(-c3ccccc3)c3ccccc32)CC1 | 32.6* | 2.0 | 6.6 | 58.8* | -7.6
COc1ccccc1-c1nc2c3c(C)c(C)n(-c4ccc(Br)cn4)c3ncn2n1 | 51.1* | -6.8 | -12.2 | -148.7 | 14.2
O=C(Nc1ccccc1C(=O)O)c1ccc(CSCc2ccccc2)cc1 | 39.4* | 51.1* | 31.2* | -24.6 | -17.8
Cc1ccc(NC(=O)c2cnc3c(c2)c(=O)n(C)c(=O)n3C)cc1 | 62.4* | 1.1 | 0.3 | 18.5 | 1.0
CC(=O)N1Cc2cc(C)ccc2OC2(CCN(CC(=O)N3CCCC(C)C3)CC2)C1 (configuration not stated) | -10.3 | 0.0 | -16.1 | -4.7 | -18.9
Cc1ccc(-c2cc3nccc(C4CCCNC4)n3n2)cc1 (configuration not stated) | 1.3 | 1.9 | 39.6* | 12.5 | -2.4
COc1ccc(N2C(=O)[C@@H]3Cc4c([nH]c5ccccc45)C(C)(C)N3C2=O)c(OC)c1 | 47.0* | 3.1 | -20.9 | -21.7 | -9.1
COc1ccc([N+](=O)[O-])cc1NC(=O)COC(=O)c1ccc2[nH]c3c(c2c1)CCCC3 | 70.9* | 50.5* | 63.2* | 59.5* | 59.7*
N#Cc1cccc(C(=O)Nc2ccc([C@H]3OCC(=O)N[C@@H]3CO)cc2)c1 | 38.6* | 4.3 | 5.0 | 37.4* | 15.7
O=C(Nc1cccc(N2CCCC2=O)c1)c1cccc2cccnc12 | 55.6* | 4.4 | -0.5 | 12.3 | 1.9
Cc1cc(C)n(-c2ccnc(N3CCC(C(=O)NCC4CC4)CC3)n2)n1 | 26.8 | 0.3 | 13.4 | 26.5 | 8.8
CC(C)c1ccc(S(=O)(=O)N2CCC(C(=O)N3CCc4sccc4C3)CC2)cc1 | 3.3 | -8.5 | 6.6 | 12.1 | 18.9
O=C(Nc1ncc2c(n1)CC(c1ccc(Cl)cc1)CC2=O)c1ccco1 (configuration not stated) | 15.1 | -0.6 | 4.3 | -1.4 | 14.0
C1=CCC(CN(CCCn2ccnc2)Cc2cnc[nH]2)CC1 (configuration not stated) | 0.0 | 0.0 | -1.8 | 6.4 | 32.4*
O=C(CN1CCN(Cc2ccc3c(c2)OCO3)CC1)N1CCCCC1 | -5.9 | -2.0 | 3.9 | 8.1 | 0.3
COc1cc(NC(=O)COC(=O)C2(c3ccccc3F)CCCC2)cc(OC)c1 | 14.3 | 13.9 | 19.1 | 41.4* | 25.6
Cc1ccc(C2CC(=O)c3cnc(NC(=O)c4ccc(Cl)cc4)nc3C2)cc1 (configuration not stated) | 15.7 | 7.1 | 9.9 | 42.9* | 10.4
COc1ccccc1CNC(=O)c1cc(OCc2ccccc2)nc2ccccc12 | 57.1* | -1.4 | . | . | -4.8
